# Assay results reported in PubChem BioAssay (NCI).
# The panel holds about 83,000 compounds, 20% with a hit somewhere; the sample as a whole holds those more often.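 48-hour exposure, single concentration, 96-well plates; percent growth endpoint where 0 means no net growth. Active: below 10.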 The source made the active and inactive calls.
# System: MDA-MB-468 breast
# Test: NCI-60 one-dose screen, 48 h (100 = growth as untreated, 0 = no growth, -100 = all killed)
# Settings: 10 µM unless noted
row,Compound,growth
1,CCCCCCNC(=O)Oc1ccc(/C(=C(/CC)Cc2ccccc2)c2ccc(OCCN3CCCCC3)cc2)cc1,86.3% (inactive)
2,Cc1ccc(S(=O)(=O)Oc2ccc(Br)cc2Br)cc1,23.7% (inactive)
3,N#Cc1c(NC(=O)c2ccccc2C(F)(F)F)sc2c1CCC(=O)C2,-0.286% (active)
4,Nc1ccc(N=Nc2ccccc2)c2cc(S(=O)(=O)O)ccc12,109% (inactive)
5,C=C1CCc2nc(SCC(=O)O)ccc2N1,97.3% (inactive)
6,O=C1/C(=C2/C=Nc3ccccc32)N(O)c2ccccc21,62.2% (inactive)
7,O=C(Nc1nc(-c2ccccc2Cl)cs1)c1cc(-c2ccccc2)nc2ccc(Cl)cc12,90.9% (inactive)
8,COc1cccc(-c2nc3sccn3c2-c2ccnc(NCCCNS(=O)(=O)c3ccc(Cl)cc3)c2)c1,34.3% (inactive)
9,COC(=O)c1cc(O)c2cc3c(cc2c1-c1cc(OC)c(OC)c(OC)c1)OCO3,-8.52% (active)
10,Cn1c(C(N)=O)cc2c1-c1nc(Nc3ccccc3)ncc1CCC2,53.4% (inactive)
11,Cc1ccc(-c2csc(NC(=O)CN3CCN(c4cc5c(cc4F)c(=O)c(C(=O)O)cn5C4CC4)CC3)n2)cc1,3.21% (active)
12,Nc1c(C(=O)Nc2ccccc2F)sc2nc3c(cc12)CCCC3,26.4% (inactive)
13,CN(C)CCN(C)c1ccc2ncc(C#Cc3cncc(C(=O)Nc4ccc(CN5CCN(C)CC5)c(C(F)(F)F)c4)c3)n2n1,84.8% (inactive)
14,N#Cc1ncc(-c2ccc(F)c(F)c2F)c(NC2CCCCCC2)n1,86.1% (inactive)
15,COc1ccccc1-n1c(-c2sc(NC(C)=O)nc2C)n[nH]c1=S,124% (inactive)
16,Fc1cccc(COc2ccc(Nc3ncnc4onc(-c5ccccc5)c34)cc2)c1,9.54% (active)
17,CCN1C(=O)C(C)C=C(C)C=C1C (stereo not given),110% (inactive)
18,Cc1ccc(NC2=C(Cl)C(=O)c3nc(C)ccc3C2=O)c(C)c1,-70.2% (active)
19,CC(=O)Oc1c(Cl)cccc1-c1ccccc1,100% (inactive)
20,Nc1nc(Cl)c2[nH]cnc2n1,94.7% (inactive)

row,Compound,growth
1,CCOC(=O)c1ccc2c(c1)[n+](=O)c(C(=O)C1CCCS1)c(C(F)(F)F)n2[O-] (stereo not given),-80.5% (active)
2,c1ccc(-c2nnc(Nc3nnc(-c4ccccc4)s3)s2)cc1,107% (inactive)
3,C=C(C)[C@@H]1CC[C@]2(CO)CC[C@]3(C)[C@H](CC[C@@H]4[C@@]5(C)CCC(NCCc6ccc(O)cc6)C(C)(C)[C@@H]5CC[C@]43C)[C@@H]12 (stereo not given in full),-91.7% (active)
4,COc1ccc2oc(=O)cc(CN3C(=O)S/C(=C\c4ccc(Cl)cc4)C3=O)c2c1,101% (inactive)
5,CCCCOc1nc2ccccc2cc1/C=C/c1cc(/C=C/c2cc3ccccc3nc2OCCCC)n(-c2ccccc2)n1,104% (inactive)
6,CNCCCOc1c(Br)cc(CCNC(=O)/C(Cc2cc(Br)c(OC)c(Br)c2)=N/O)cc1Br,3.11% (active)
7,CC1=NC2=NC(=O)/C(=C3/N=C(C)C=C(c4ccccc4)N3N)NN2C(c2ccccc2)=C1,109% (inactive)
8,COC(=O)c1c2c(c(C)[n+]([O-])c1C)C(=O)C(NCc1ccc(OC)cc1)=CC2=O,-6.29% (active)
9,O=C(O)C1CCC(=O)N1C(=O)OCc1ccccc1 (stereo not given),106% (inactive)
10,COc1cc(NC(=O)c2cccc(-c3cc(=O)c4c(O)c(OC)c(OC)cc4o3)c2)cc(OC)c1OC,59.9% (inactive)
11,c1ccc(-c2nnc(Nc3ccc4c(c3)OCCO4)o2)c(NCc2ccncc2)c1,-33.4% (active)
12,CCc1ccc(OCc2ccccc2C(=O)Nc2ccc3nc(C)cc(N)c3c2)cc1,-58.4% (active)
13,COc1cc(C(=O)Nc2cc(OC)c3ccn(C)c3c2)cc2c1C[C@]1(C)CC[C@@H](O)C(C)(C)[C@H]1O2,8.94% (active)
14,C#CCOc1ccc(C2=NN(C)C3N=C(Cl)c4ncn(C)c4N23)cc1OCC#C (stereo not given),86.3% (inactive)
15,CC(=O)Oc1cc2ccccc2cc1C(C)C,98.8% (inactive)
16,CCCCNCCCCCNc1cc(OC)cc2cccnc12,68.8% (inactive)
17,Cc1nc(N)nc2c1CCC(Nc1ccccc1)S2 (stereo not given),100% (inactive)
18,O=C1NN(C(=O)c2ccccc2)C(c2ccc(Cl)c(Cl)c2)=C/C1=C\c1ccc([N+](=O)[O-])cc1,84.2% (inactive)
19,CSc1nc(N)c2[nH]c(-c3cc4ccccc4[nH]c3=O)nc2n1,1.87% (active)
20,C=C(C)[C@H]1CC/C(C)=C/CC[C@]2(C)O[C@H]2CC/C(COC(C)=O)=C\C1=O,115% (inactive)
